# Assay results: PubChem BioAssay AID1159580 (chemical genetic matrix, 2015)
# Several values for one entry are separate records, joined by “and”; a condition that tells them apart may be missing. Equal entries are not always repeated. Among all 5,500 compounds or so, about 2,000 (36%) were called active. About 18% were inconclusive and are not listed. This is one part of the list. Values without a mark were called inactive. Rule as the data show it: active = normalized growth mostly below about 0.91 (no sharp cut-off); inconclusive = no clear call, values can overlap the other calls; inactive = mostly above about 0.92.
# Assay: chemical genetic growth profiling, strain panel (AID 1159580);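 also: tested at 20 µM; growth read once vehicle control cultures reached saturation at 30 °C; 1 = growth at the plate median or of vehicle wells; lower values mean less growth of the strain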
# Conditions: S. cerevisiae deletion strains, growth OD
smiles,measurement,setting,value
CCCCCC/C=C\CCCCCCCc1cccc(O)c1C(=O)O,normalized growth,"locus YAL013W, strain DEP1, active compounds read low",1.08
same,normalized growth,"locus YAL021C, strain ccr4, active compounds read low",0.972
same,normalized growth,"locus YAL026C, strain drs2, active compounds read low",0.979
same,normalized growth,"locus YAL030W, strain snc1, active compounds read low",0.974
same,normalized growth,"locus YBL061C, strain skt5, active compounds read low",0.98
same,normalized growth,"locus YBR009C, strain hhf1, active compounds read low",0.997
same,normalized growth,"locus YBR021W, strain FUR4, active compounds read low",0.929
same,normalized growth,"locus YBR023C, strain chs3, active compounds read low",0.967
same,normalized growth,"locus YBR171W, strain sec66, active compounds read low",1.05
same,normalized growth,"locus YBR229C, strain ROT2, active compounds read low",0.988
same,normalized growth,"locus YBR231C, strain swc5, active compounds read low",0.942
same,normalized growth,"locus YBR279W, strain paf1, active compounds read low",0.984
same,normalized growth,"locus YCL011C, strain gbp2, active compounds read low",0.95
same,normalized growth,"locus YCL016C, strain dcc1, active compounds read low",0.989
same,normalized growth,"locus YCL029C, strain bik1, active compounds read low",0.985
same,normalized growth,"locus YCL061C, strain MRC1, active compounds read low",0.989
same,normalized growth,"locus YCL069W, strain vba3, active compounds read low",0.938
same,normalized growth,"locus YCR088W, strain abp1, active compounds read low",0.972
same,normalized growth,"locus YDL005C, strain med2, active compounds read low",0.958
same,normalized growth,"locus YDL035C, strain GPR1, active compounds read low",1.05
same,normalized growth,"locus YDL040C, strain nat1, active compounds read low",0.967
same,normalized growth,"locus YDL074C, strain BRE1, active compounds read low",0.992
same,normalized growth,"locus YDL101C, strain DUN1, active compounds read low",1.01
same,normalized growth,"locus YDL185W, strain tfp1, active compounds read low",1.01
same,normalized growth,"locus YDL192W, strain arf1, active compounds read low",1
same,normalized growth,"locus YDR001C, strain nth1, active compounds read low",0.983
same,normalized growth,"locus YDR069C, strain doa4, active compounds read low",0.971
same,normalized growth,"locus YDR101C, strain arx1, active compounds read low",0.987
same,normalized growth,"locus YDR137W, strain rgp1, active compounds read low",0.939
same,normalized growth,"locus YDR150W, strain NUM1, active compounds read low",1.04
same,normalized growth,"locus YDR159W, strain sac3, active compounds read low",0.974
same,normalized growth,"locus YDR162C, strain NBP2, active compounds read low",1.06
same,normalized growth,"locus YDR195W, strain ref2",0.975
same,normalized growth,"locus YDR297W, strain sur2, active compounds read low",0.979
same,normalized growth,"locus YDR318W, strain mcm21, active compounds read low",0.995
same,normalized growth,"locus YDR334W, strain swr1, active compounds read low",0.956
same,normalized growth,"locus YDR335W, strain msn5, active compounds read low",0.975
same,normalized growth,"locus YDR388W, active compounds read low",1.01
same,normalized growth,"locus YDR392W, strain spt3, active compounds read low",0.813
same,normalized growth,"locus YDR502C, strain sam2, active compounds read low",1.01
same,normalized growth,"locus YEL003W, strain gim4, active compounds read low",0.982
same,normalized growth,"locus YEL037C, strain rad23, active compounds read low",0.965
same,normalized growth,"locus YEL061C, strain CIN8 (second series), active compounds read low",0.953
same,normalized growth,"locus YEL061C, strain CIN8, active compounds read low",1.01
same,normalized growth,"locus YER015W, strain faa2, active compounds read low",0.982
same,normalized growth,"locus YER016W, strain bim1, active compounds read low",0.976
same,normalized growth,"locus YER110C, active compounds read low",0.981
same,normalized growth,"locus YER111C, strain swi4, active compounds read low",0.947
same,normalized growth,"locus YER155C, strain BEM2 (second series), active compounds read low",0.843 (active)
same,normalized growth,"locus YER155C, strain BEM2, active compounds read low",0.991
same,normalized growth,"locus YER167W, strain BCK2, active compounds read low",1.01
same,normalized growth,"locus YFR010W, strain ubp6, active compounds read low",0.993
same,normalized growth,"locus YGL078C, strain dbp3, active compounds read low",0.995
same,normalized growth,"locus YGL086W, strain mad1, active compounds read low",0.989
same,normalized growth,"locus YGL167C, strain pmr1, active compounds read low",0.966
same,normalized growth,"locus YGL173C, strain kem1, active compounds read low",0.976
same,normalized growth,"locus YGL227W, strain vid30, active compounds read low",0.955
same,normalized growth,"locus YGL240W, strain doc1, active compounds read low",0.976
same,normalized growth,"locus YGL248W, strain PDE1, active compounds read low",1.01
same,normalized growth,"locus YGL253W, strain hxk2, active compounds read low",0.975
same,normalized growth,"locus YGR135W, strain pre9, active compounds read low",1.03
same,normalized growth,"locus YGR252W, strain gcn5, active compounds read low",1.04
same,normalized growth,"locus YHR013C, strain ard1, active compounds read low",0.956
same,normalized growth,"locus YHR027C, strain rpn1, active compounds read low",0.992
same,normalized growth,"locus YHR030C, strain SLT2, active compounds read low",1
same,normalized growth,"locus YHR079C, strain IRE1 (second series), active compounds read low",0.992
same,normalized growth,"locus YHR079C, strain IRE1, active compounds read low",1.01
same,normalized growth,"locus YHR094C, strain hxt1, active compounds read low",0.992
same,normalized growth,"locus YHR129C, strain ARP1, active compounds read low",0.998
same,normalized growth,"locus YHR142W, strain chs7, active compounds read low",0.974
same,normalized growth,"locus YHR200W, strain rpn10, active compounds read low",1
same,normalized growth,"locus YIL066C, strain RNR3, active compounds read low",1.03
same,normalized growth,"locus YIL073C, strain SPO22, active compounds read low",1.3
same,normalized growth,"locus YIL125W, strain kgd1, active compounds read low",0.994
same,normalized growth,"locus YIR030C, strain dcg1, active compounds read low",0.995
same,normalized growth,"locus YJL092W, strain hpr5, active compounds read low",0.941
same,normalized growth,"locus YJL095W, strain BCK1 (second series), active compounds read low",0.97
same,normalized growth,"locus YJL095W, strain BCK1, active compounds read low",0.991 and 0.952
same,normalized growth,"locus YJL115W, strain asf1, active compounds read low",0.972
same,normalized growth,"locus YJL129C, strain trk1, active compounds read low",0.914
same,normalized growth,"locus YJL134W, strain LCB3, active compounds read low",1
same,normalized growth,"locus YJL154C, strain vps35, active compounds read low",0.971
same,normalized growth,"locus YJL164C, strain tpk1, active compounds read low",0.999
same,normalized growth,"locus YJL166W, strain qcr8, active compounds read low",0.976
same,normalized growth,"locus YJL168C, strain set2, active compounds read low",0.988
same,normalized growth,"locus YJL187C, strain SWE1 (second series), active compounds read low",0.997
same,normalized growth,"locus YJR043C, strain POL32, active compounds read low",1.06
same,normalized growth,"locus YJR066W, strain TOR1, active compounds read low",0.968
same,normalized growth,"locus YKL009W, strain mrt4, active compounds read low",1.02
same,normalized growth,"locus YKL068W, active compounds read low",1.01
same,normalized growth,"locus YKL085W, strain MDH1 (second series), active compounds read low",0.997
same,normalized growth,"locus YKL085W, strain MDH1, active compounds read low",0.997
same,normalized growth,"locus YKL160W, strain elf1, active compounds read low",0.997
same,normalized growth,"locus YKL190W, strain CNB1, active compounds read low",1.06
same,normalized growth,"locus YKR001C, strain vps1, active compounds read low",0.989
same,normalized growth,"locus YKR026C, strain gcn3, active compounds read low",0.961
same,normalized growth,"locus YKR091W, strain srl3, active compounds read low",0.978
same,normalized growth,"locus YLL001W, strain dnm1, active compounds read low",0.988
same,normalized growth,"locus YLL026W, active compounds read low",0.974
same,normalized growth,"locus YLL041C, strain sdh2, active compounds read low",0.989
same,normalized growth,"locus YLR027C, strain aat2, active compounds read low",0.986
same,normalized growth,"locus YLR039C, strain RIC1, active compounds read low",1.01
same,normalized growth,"locus YLR058C, strain SHM2, active compounds read low",1
same,normalized growth,"locus YLR102C, strain apc9, active compounds read low",0.987
same,normalized growth,"locus YLR113W, strain HOG1, active compounds read low",0.946
same,normalized growth,"locus YLR221C, strain rsa3, active compounds read low",0.944
same,normalized growth,"locus YLR258W, strain gsy2, active compounds read low",0.957
same,normalized growth,"locus YLR262C, strain YPT6 (second series), active compounds read low",0.939
same,normalized growth,"locus YLR262C, strain YPT6, active compounds read low",0.977
same,normalized growth,"locus YLR268W, strain sec22, active compounds read low",0.991
same,normalized growth,"locus YLR320W, strain mms22, active compounds read low",0.951
same,normalized growth,"locus YLR330W, strain CHS5, active compounds read low",1.06
same,normalized growth,"locus YLR342W, strain FKS1 (second series), active compounds read low",1.03
same,normalized growth,"locus YLR342W, strain FKS1, active compounds read low",0.964
same,normalized growth,"locus YLR357W, strain rsc2, active compounds read low",0.953
same,normalized growth,"locus YLR370C, strain arc18, active compounds read low",0.969
same,normalized growth,"locus YLR371W, strain rom2, active compounds read low",1
same,normalized growth,"locus YLR384C, strain iki3, active compounds read low",0.97
same,normalized growth,"locus YLR418C, strain cdc73, active compounds read low",0.953
same,normalized growth,"locus YML016C, strain PPZ1, active compounds read low",0.989
same,normalized growth,"locus YML032C, strain rad52, active compounds read low",1.02
same,normalized growth,"locus YML120C, strain ndi1, active compounds read low",0.973
same,normalized growth,"locus YML124C, strain tub3, active compounds read low",0.985
same,normalized growth,"locus YMR058W, strain fet3, active compounds read low",0.734 (active)
same,normalized growth,"locus YMR078C, strain ctf18, active compounds read low",0.999
same,normalized growth,"locus YMR125W, strain sto1, active compounds read low",0.852 (active)
same,normalized growth,"locus YMR129W, active compounds read low",0.963
same,normalized growth,"locus YMR205C, strain PFK2, active compounds read low",1.02
same,normalized growth,"locus YMR223W, strain ubp8, active compounds read low",1.01
same,normalized growth,"locus YMR231W, strain pep5, active compounds read low",0.999
same,normalized growth,"locus YMR263W, strain SAP30, active compounds read low",1.03
same,normalized growth,"locus YMR307W, strain GAS1, active compounds read low",1.01
same,normalized growth,"locus YNL067W, strain RPL9B, active compounds read low",1.03
same,normalized growth,"locus YNL071W, strain lat1, active compounds read low",0.97
same,normalized growth,"locus YNL183C, strain NPR1, active compounds read low",0.923
same,normalized growth,"locus YNL209W, strain ssb2, active compounds read low",0.974
same,normalized growth,"locus YNL233W, strain BNI4, active compounds read low",1.01
same,normalized growth,"locus YNL248C, strain rpa49, active compounds read low",0.983
same,normalized growth,"locus YNL250W, strain rad50, active compounds read low",0.982
same,normalized growth,"locus YNL271C, strain bni1, active compounds read low",0.99
same,normalized growth,"locus YNL298W, strain CLA4, active compounds read low",1.01
same,normalized growth,"locus YNL307C, strain MCK1, active compounds read low",0.995
same,normalized growth,"locus YNL322C, strain KRE1 (second series), active compounds read low",0.949
same,normalized growth,"locus YNL322C, strain KRE1, active compounds read low",1
same,normalized growth,"locus YNR049C, strain mso1, active compounds read low",0.973
same,normalized growth,"locus YNR052C, strain pop2, active compounds read low",1.01
same,normalized growth,"locus YOL012C, strain htz1",0.359
same,normalized growth,"locus YOL147C, strain pex11, active compounds read low",0.99
same,normalized growth,"locus YOR001W, strain rrp6, active compounds read low",0.927
same,normalized growth,"locus YOR061W, strain CKA2, active compounds read low",0.992
same,normalized growth,"locus YOR069W, strain VPS5, active compounds read low",0.995
same,normalized growth,"locus YOR070C, strain gyp1, active compounds read low",0.975
same,normalized growth,"locus YOR080W, strain dia2, active compounds read low",0.988
same,normalized growth,"locus YOR083W, strain WHI5, active compounds read low",1
same,normalized growth,"locus YOR106W, strain vam3, active compounds read low",0.985
same,normalized growth,"locus YOR136W, strain idh2, active compounds read low",0.988
same,normalized growth,"locus YOR144C, strain elg1, active compounds read low",0.994
same,normalized growth,"locus YOR184W, strain ser1, active compounds read low",0.999
same,normalized growth,"locus YOR231W, strain MKK1, active compounds read low",0.997
same,normalized growth,"locus YOR265W, strain rbl2, active compounds read low",0.987
same,normalized growth,"locus YOR270C, strain vph1, active compounds read low",1.01
same,normalized growth,"locus YOR290C, strain snf2, active compounds read low",1
same,normalized growth,"locus YOR316C, strain cot1, active compounds read low",0.986
same,normalized growth,"locus YPL051W, strain arl3, active compounds read low",0.974
same,normalized growth,"locus YPL078C, strain atp4, active compounds read low",0.971
same,normalized growth,"locus YPL106C, strain sse1, active compounds read low",1.01
same,normalized growth,"locus YPL240C, strain hsp82, active compounds read low",0.959
same,normalized growth,"locus YPL241C, strain CIN2, active compounds read low",0.997
same,normalized growth,"locus YPL256C, strain CLN2, active compounds read low",0.981
same,normalized growth,"locus YPR119W, strain clb2, active compounds read low",0.985
same,normalized growth,"locus YPR141C, strain kar3, active compounds read low",0.982
same,normalized growth,"locus YPR163C, strain tif3, active compounds read low",0.99
same,normalized growth,"locus YPR167C, strain met16, active compounds read low",1
same,normalized growth,"strain wtn01, active compounds read low",0.995
